Data taken from the supplement of paper PMC10338343.
± gives the standard deviation.

Columns and labels:
[1] = tested on: MILI (PIWIL2) piRISC loaded with piRNA #1 (26 nt); assay: pre-steady-state target cleavage rate (min^-1); guide: piRNA #1 5'p-UGAGGUAGUAGGUUGUAUAGUAUCCA; higher = faster piRNA-guided slicing of the target; settings: auxiliary factor: 500 nM mouse GTSF1;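 note: 1 nM active piRISC with 0.1 nM target library at 33 °C single turnover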
Procedure, shortened: (§1)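 A burst-and-steady-state fit was used to obtain the pre-steady-state cleavage rate. The input data were sequencing reads of uncleaved targets, normalised to depth and to weakly complementary targets, from a […] transcribed, DNA-blocked target RNA library mixed with 1 nM active affinity-purified piRISC holding one synthetic guide, with or without 500 nM GTSF1 partner protein, in HEPES–potassium acetate buffer at 33 °C for 0–8 or 0–960 min. Three trials were pooled and k3 was capped at 0.0001 min^-1.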

[2] = tested on: EfPiwi piRISC loaded with piRNA #1 (26 nt); assay: pre-steady-state target cleavage rate (min^-1); auxiliary factor: 500 nM Ephydatia muelleri Gtsf1; guide: piRNA #1 5'p-UGAGGUAGUAGGUUGUAUAGUAUCCA; MIWI and MILI are mouse PIWI proteins and EfPiwi is from a freshwater sponge; tags in brackets are library labels; higher = faster piRNA-guided slicing of the target
Procedure, shortened: as §1

Row | Sequence | pre-steady-state target cleavage rate [1] | pre-steady-state target cleavage rate [2]
1 | GGAGACCUAACUACUACAACCUACUACCUCA | 0.107 ± 0.026 | 0.00946 ± 0.0059
2 | GGAGUGGAGUACUAUACAACCUACUACCUCA | 0.153 ± 0.0099 | 0.0116 ± 0.0055
3 | GGAGACGAUACUAAACAACCUACUACCUCA | 0.207 ± 0.016 | 0.0292 ± 0.012
4 | GGAGACCUAUCCAUACAACCUACUACCUCA | 0.0836 ± 0.016 | 0.0212 ± 0.01
5 | GGAGACGAUACUAUACAACCUACUACCUCC [g2:g24:cont:t1C] | 0.182 ± 0.014 | 0.0508 ± 0.017
6 | GGAGUGCUUACUAUACAACCUACUACCUCA | 0.162 ± 0.0091 | 0.0694 ± 0.025
7 | GGAGUGCAUACUAUACAACCUACUACGUCA | 0.0632 ± 0.0079 | 0.00318 ± 0.0018
8 | GGAGUGGAUACUAUAACAACCUACUACCUCA | 0.171 ± 0.0095 | 0.0556 ± 0.021
9 | GGAGACGAAACUUUACAACCUACUACCUCA | 0.213 ± 0.03 | 0.0147 ± 0.0064
10 | GGAGACGAUACUAUACAACCUACGUACCUCA | 0.108 ± 0.013 | 0.00418 ± 0.0019
11 | GGAGACCUAUCUAUACUACCUACUACCUCA | 0.0815 ± 0.01 | 0.00437 ± 0.0031
12 | GGAGACCAUACUAUACAACCAACUUCCUCA | 0.00585 ± 0.003 | 0.00509 ± 0.0046
13 | GGAGACGAUACUAUACAACCAACUUCCUCA | 0.00374 ± 0.0027 | 0.00381 ± 0.0022
14 | GGAGAGGAUACUAUACUACCUACUACCUCA | 0.173 ± 0.011 | 0.00925 ± 0.0043
15 | GGAGUGGAUACUAUGACAACCUACUACCUCA | 0.188 ± 0.011 | 0.0114 ± 0.0053
16 | GGAGUGGAUACUAAACAACCAACUACCUCA | 0.007 ± 0.0021 | 0.0031 ± 0.0017
17 | GGAGUGGAUAGAAUACAACCUACUACCUCA | 0.156 ± 0.014 | 0.0062 ± 0.0044
18 | GGAGACCAUACUAUACAAGCUACUACCUCA | 0.253 ± 0.02 | 0.00377 ± 0.0015
19 | GGAGACCAAUCUAUACAACCUACUACCUCA | 0.117 ± 0.02 | 0.0121 ± 0.0056
20 | GGAGAGGAUAGUAUACAACCUACAACCUCA | 0.037 ± 0.0093 | 0.00249 ± 0.0021

Row | Sequence | pre-steady-state target cleavage rate [1] | pre-steady-state target cleavage rate [2]
21 | GGAGAGGAUACUAUACAAGCUACUACGUCA | 0.19 ± 0.02 | 0.00403 ± 0.0018
22 | GGAGACCAUACUAUUCAACCUACUUCCUCA | 0.1 ± 0.022 | 0.00483 ± 0.0048
23 | GGAGAGGAUACUAUACAACCUACUACCCUCA | 0.11 ± 0.017 | 0.00508 ± 0.0022
24 | GGAGUGGAUACUAUACAACCAACUACGUCA | 0.00435 ± 0.0018 | 0.00367 ± 0.0011
25 | GGAGUGGAUACAUACAACCUACUACCUCA | 0.131 ± 0.011 | 0.131 ± 0.048
26 | GGAGAGGAUCCUAUACAACCUACUACCUCA | 0.164 ± 0.025 | 0.0886 ± 0.046
27 | GGAGAGGAUACUAUACAAGCAACUACCUCA | 0.00819 ± 0.0023 | 0.00405 ± 0.0022
28 | GGAGACGAUACUUUACAACCUACUACCUGA | 0.117 ± 0.021 | 0.00356 ± 0.0024
29 | GGAGACGAUAGUAUACAACCUACUACCUGA | 0.113 ± 0.017 | 0.0032 ± 0.0023
30 | GGAGACGAGUACUAUACAACCUACUACCUCA | 0.176 ± 0.014 | 0.0147 ± 0.0053
31 | GGAGAGGAUACUAUUCAACGUACUACCUCA | 0.0162 ± 0.0029 | 0.00415 ± 0.0012
32 | GGAGACCAAACUAUACAACCUACUUCCUCA | 0.0841 ± 0.035 | 0.00317 ± 0.0029
33 | GGAGACGUUACUAUACAACCUACUACCACA | 0.191 ± 0.016 | 0.00242 ± 0.0022
34 | GGAGAGGAUACUAUACUACGUACUACCUCA | 0.0192 ± 0.0028 | 0.00407 ± 0.0022
35 | GGAGUGGUAACUAUACAACCUACUACCUCA | 0.141 ± 0.016 | 0.0157 ± 0.0069
36 | GGAGACCUAACUAUACCACCUACUACCUCA | 0.0944 ± 0.018 | 0.0066 ± 0.0031
37 | GGAGACCGUACUAUACAACCUACUACCUCA | 0.157 ± 0.021 | 0.156 ± 0.049
38 | GGAGACGAUACUAUACUACCUACUUCCUCA | 0.101 ± 0.016 | 0.00224 ± 0.0016
39 | GGAGACCAUUCUAUACAACCUACUACCACA | 0.159 ± 0.018 | 0.00335 ± 0.0031
40 | GGAGAGCAUACUAUACAACCUACUACCUCA | 0.188 ± 0.015 | 0.0285 ± 0.012

Row | Sequence | pre-steady-state target cleavage rate [1] | pre-steady-state target cleavage rate [2]
41 | GGAGAGCAAACUAUACAACCUACUACCUCA | 0.113 ± 0.019 | 0.0127 ± 0.0059
42 | GGAGACCAUACUUACAACCUACUACCUCA | 0.0658 ± 0.012 | 0.00861 ± 0.0046
43 | GGAGUGGAUAGUAUACAACCUACUACCUGA | 0.0603 ± 0.014 | 0.00315 ± 0.0017
44 | GGAGACCAUACUAUACAACCUACUACCCUCA | 0.22 ± 0.024 | 0.00445 ± 0.0021
45 | GGAGACCUAAGUAUACAACCUACUACCUCA | 0.0701 ± 0.0097 | 0.00697 ± 0.0037
46 | GGAGACCUAACUAUACAACCUACUUCCUGA | 0.0081 ± 0.0069 | 0.00376 ± 0.0037
47 | GGAGACCUAACUAUACAACCUACUACCUGCA | 0.149 ± 0.034 | 0.0711 ± 0.039
48 | GGAGACGAUAGUAUACAUCCUACUACCUCA | 0.232 ± 0.016 | 0.00323 ± 0.0026
49 | GGAGUGGAUACUUUACAACCUUCUACCUCA | 0.0065 ± 0.0017 | 0.00301 ± 0.0026
50 | GGAGAGGAUACUAUACAACCUAUCUACCUCA | 0.128 ± 0.012 | 0.00568 ± 0.0029
51 | GGAGAGCUAACUAUACAACCUACUACCUCA | 0.137 ± 0.018 | 0.00909 ± 0.0042
52 | GGAGACCAUACUAUACAUCCUACUACCUCA | 0.302 ± 0.025 | 0.00918 ± 0.0027
53 | GGAGACCUUGCUAUACAACCUACUACCUCA | 0.114 ± 0.022 | 0.00436 ± 0.004
54 | GGAGACCUAUGAUCACAACCUACUACCUCA | 0.00534 ± 0.0024 | 0.00429 ± 0.0038
55 | GGAGAGGAUUCUAUACAAGCUACUACCUCA | 0.15 ± 0.01 | 0.00384 ± 0.0028
56 | GGAGACCAUACUUUACAACCUACUACCUGA | 0.0887 ± 0.018 | 0.00591 ± 0.0031
57 | GGAGUGGUUUCUAUACAACCUACUACCUCA | 0.148 ± 0.0079 | 0.00603 ± 0.0034
58 | GGAGAGGACACUAUACAACCUACUACCUCA | 0.185 ± 0.016 | 0.0224 ± 0.0085
59 | GGAGUGGUAUCUAUACAACCUACUACCUCA | 0.136 ± 0.0091 | 0.0613 ± 0.023
60 | GGAGAGGAUACUAUACAACCGACUACCUCA | 0.00439 ± 0.0027 | 0.00504 ± 0.002
